HT1080 IDH1KD tx – toxicity to HT-1080 IDH1 knockdown cells (counter line). 360,000 compounds, 2% hits. HT-1080 IDH1 knockdown viability, ATP luminescence, 48 h. AID 686971. Potency, µM (doses to about 46.1 µM), usual class: cytotoxic
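In this qHTS, HT-1080 cells depleted of IDH1 are exposed for 48 h at 37 °C to compound titrations. Toxicity is scored from CellTiter-Glo luminescence, with DMSO as full viability and medium alone as none.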
HT1080-NT tox – kills 2HG-producing HT-1080-NT fibrosarcoma cells | HT-1080-NT fibrosarcoma viability, CellTiter-Glo ATP luminescence, 48 h | Potency, µM (top dose mostly 46.1 µM), usual class: cytotoxic | 360,000 compounds, 1.6% hits;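 also: NT is the 2HG producing partner of a matched IDH1 knockdown line; nearly all actives have a fitted effect of over 55% in size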
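Read-out is CellTiter-Glo luminescence after 10 minutes at room temperature, following 48 hours' compound treatment of HT-1080-NT cells (750 cells/well, RPMI, 5% FBS, 37 degrees C).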
KB-V1 MDR tox – KB-V1 MDR subline cytotoxicity | AID 1347076 | KB-V1 MDR cells viability, CellTiter-Glo, 72 h | 400,000 compounds, 3.4% hits | Potency, µM (series often up to 46.1 µM), most hits filed as cytotoxic; also: nearly all actives have a fitted effect of over 60% in size
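In this primary screen, KB-V1 cells overexpressing P-gp are incubated with library compounds (lowest to highest concentration) for 72 h at 37 degrees C before a luminescent ATP viability read.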
SW480 rereplic – inducers of DNA re-replication in SW480 colon cancer cells. SW480 DNA re-replication, Hoechst DNA content imaging, 48 h. Potency, µM (titrated, usually from 46.1 µM), hits mostly activators. 340,000 compounds, 1.8% hits. AID 624297; also: nearly all actives have a fitted effect of over 55% in size
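250 cells/well; 23 nL cpd via pin tool; 48 hr, 37 C, 5% CO2; Hoechst 40 min; imager read of total nuclear intensity, ex 405/em 500-530 nm.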
MCF10A rereplic – DNA re-replication induction in MCF 10a cells. AID 624296. Potency, µM (doses to about 46.1 µM), hits mostly activators. MCF 10A DNA re-replication, Hoechst nuclear intensity, 48 h. 350,000 compounds, 2.9% hits; also: nearly all actives have a fitted effect of over 50% in size
KB-3-1 tox – kills parental KB-3-1 adenocarcinoma cells; KB-3-1 viability, CellTiter-Glo ATP luminescence, 72 h; Potency, µM (top dose mostly 46.1 µM), actives largely listed as cytotoxic; 400,000 compounds, 1.4% hits; AID 1347075; also: nearly all actives have a fitted effect of over 60% in size
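Screening of KB-3-1 cells (DMEM, 10% FBS, phenol-red free) ran from lowest to highest compound concentration; after 72 h at 37 °C viability was read luminescently and curves fitted.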
Numbers stand for hits; i = inactive; ? = inconclusive; nt = no result shown; ! = a repeat was not active; [ ] = remark or other dose. The list is not random: actives were taken first. Their share in the collection is about 7.9%. Calls follow the shape of the dose curve; as a rule, active = well fitted curve in the direction sought with a large enough effect; inconclusive = small, poorly fitted or top-dose-only effect, or another doubt; inactive = no such curve, though single readings can be large; an effect the other way counts as inactive or inconclusive.

SMILES | HT1080 IDH1KD tx | HT1080-NT tox | KB-V1 MDR tox | SW480 rereplic | MCF10A rereplic | KB-3-1 tox
Fc1ccc(/C=N/Nc2nccnc2Cl)cc1 | ? | ? | i | i | i | ?
CCCC(C(=O)NCC1CCCO1)N(C(=O)CNS(=O)(=O)c1ccccc1)c1ccc(F)cc1 (stereo not given) | i | i | i | i | i | i
Cc1c(-c2ccccc2)n[nH]c1C(=O)NN | i | i | i | i | i | i
O=C(Nc1ccccc1)c1ccc(-c2ccc(Br)cc2)o1 | i | i | i | ? | 20.6µM | i
Cc1nn(-c2ccccc2)c(C)c1/C=N/NC(=O)c1cc(-c2ccc(Cl)s2)[nH]n1 | 0.89µM | 0.63µM | 12µM | 5.2µM | 3.7µM | 2.9µM
COc1cccc(NC(=O)CN(C)C(=O)c2ccc(NC3CC3)c([N+](=O)[O-])c2)c1 | i | i | 7.3µM | i | i | i
NNc1cc2c(nn1)CCN(C(=O)c1ccccc1)C2 | ? | ? | i | nt | nt | 18.4µM
CC(C)C[C@@H](CN1CCC[C@@H]1CN1C(=S)NC[C@@H]1Cc1ccc(O)cc1)N1C[C@H](Cc2ccc(O)cc2)N(CCc2ccccc2)C1=S | ? | 26µM | ? | nt | nt | i
Cc1nc2ccc(NC(=O)c3ccc(Cl)c(NC(=O)c4cccs4)c3)cc2s1 | i | i | 23.1µM | i | i | i
CCOC(=O)c1cc(C)nn1-c1nc(Cl)cc(OC)n1 | i | i | i | i | i | i
COc1cc(NC(=O)c2cc(C)no2)cc(OC)c1OC | ? | i | i | i | i | i
CC(C)n1c(=N)c(C(=O)NCCc2ccccc2)cc2c(=O)n3ccccc3nc21 | i | i | ? | 23µM | 13µM | i
COc1ccc(OC)c(-c2cc(-c3cccnc3)nc(N)c2C#N)c1 | 1.5µM | 1.8µM | 2.6µM | 6.5µM | 12µM | 2.1µM
O=C(NCCc1cn2ccccc2n1)c1cc(COc2ccc3ncccc3c2)on1 | i | i | 8.2µM | i | ? | ?
Cn1nc(C(=O)Nc2cccc(C(F)(F)F)c2)ccc1=O | i | i | i | i | i | i
CCc1nnc(NC(=O)CCc2c[nH]c3ccccc23)s1 | i | i | i | i | i | i
COc1ccc(CCN2CCC(Nc3nc4ccccc4n3Cc3ccc(F)cc3)CC2)cc1 | 8.2µM | 15µM | 21µM | 3.7µM! | 4.6µM | ?
COc1ccc(N(CCC#N)C(=O)/C(C#N)=C/c2cccs2)cc1 | i | i | i | i | i | i
NC1=NC(c2cn(-c3ccccc3)nc2-c2cccs2)n2c(nc3ccccc32)N1 (stereo not given) | ? | 18µM | i | i | ? | i
COc1cc(OC)c2c(-c3cccc(-c4ccc(OC(F)(F)F)cc4)c3)cc(=O)oc2c1 | i | i | i | i | i | i
CCC1CCCCN1S(=O)(=O)c1ccc(C(=O)Nc2nnc(-c3cccs3)o2)cc1 (stereo not given) | 14µM | 8.9µM | 5µM | ? | ? | ?
COc1ccc(N2CCN(c3ccc(-c4nc(-c5cccc(C)c5)no4)cc3[N+](=O)[O-])CC2)cc1 | nt | nt | i | nt | nt | i
Cc1cc(C)nc(NC(=O)c2ccc([N+](=O)[O-])o2)n1 | i | i | i | 8.2µM | 13µM | i
COCCCNC(=O)c1cc2c(=O)n(C)c3ccccc3c2n1C | i | i | 16µM | ? | i | 10µM
COc1ccc(CNC(=O)C2CC(c3cc(C(F)(F)F)cc(C(F)(F)F)c3)=NO2)cc1 (stereo not given) | i | i | ? | i | 6.5µM | ?
SMILES | HT1080 IDH1KD tx | HT1080-NT tox | KB-V1 MDR tox | SW480 rereplic | MCF10A rereplic | KB-3-1 tox
Cc1ccc(CNC(=O)[C@@H](NC(=O)C2CCN(C(=O)[C@@H]3CCCN3)CC2)C(C)C)cc1 | i | i | i | i | i | i
O=C(NC(c1ccc(Cl)cc1)c1cc(Cl)c2cccnc2c1O)c1cccnc1 (stereo not given) | 3.3µM | ? | ? | 2.6µM | 15µM | ?
O=c1c2cc(Br)ccc2[nH]c(=S)n1Cc1ccccn1 | i | i | 16.4µM | i | i | i
CN(C)CCNC(=O)c1ccc(Sc2ccc(Br)cc2)c([N+](=O)[O-])c1 | 18µM | 23µM | ? | i | ? | ?
CS(=O)(=O)Nc1ccc(C2=NN(C(=O)c3ccccc3)C(c3cccs3)C2)cc1 (stereo not given) | i | i | ? | i | i | i
COc1ccc(N=C2S/C(=C\c3ccc(Cl)c([N+](=O)[O-])c3)C(=O)N2CCN(C)C)cc1 | 21µM | ? | i | i | ? | i
Nc1c(C(=O)O)nnn1Cc1ccccc1 | i | i | i | i | i | i
CCN(CC)c1ccc(NC(=O)c2cccc(F)c2)c(C)c1 | 16µM | ? | ? | 18µM | ? | 5.8µM
Cc1nn(C)c(Cl)c1CN1CCCC(C(=O)Nc2ccc(-c3cscn3)cc2)C1 (stereo not given) | i | i | nt | i | ? | nt
Cc1c(N/N=C(\C#N)C(=O)c2ccc(Cl)cc2)c(=O)n(-c2ccccc2)n1C | 2.6µM | ? | i | 9.2µM | 2.9µM | 3.3µM
COCCNC(=O)c1cccc(OC2CCN(Cc3ccc(C(C)C)cc3)CC2)c1 | ? | ? | i | i | ? | i
CN(Cc1ccccc1)CC(O)COc1ccc(CNCc2ccc(Cl)s2)cc1 (stereo not given) | ? | 21µM | i | 21µM | 16µM | i
COc1cc(/C=N/NC(=O)CC23CC4CC(CC(C4)C2)C3)cc(Br)c1OCC(=O)N(C)C | ? | ? | i | i | 18µM | i
Cc1ccc(C)c(COC(=O)c2cc(S(=O)(=O)N3CCCCC3)ccc2N2CCOCC2)c1 | i | i | ? | i | i | i
O=C(NCCS(=O)(=O)N1CCN(c2ccccc2F)CC1)c1ccc(Cl)cc1 | i | i | ? | i | i | i
O=C(/C=C/c1ccccc1)c1ccc(NC2=NCCCS2)cc1 | i | i | 20.6µM | ? | 18.4µM | ?
CCN1C(=O)c2cccc3c(S(=O)(=O)Nc4nc(C)cs4)ccc1c23 | i | i | i | i | 15µM | ?
O=C(Cn1cnc2c(cnn2-c2ccc(F)cc2)c1=O)N1CCN(c2ccccc2F)CC1 | i | i | 3.7µM | i | i | i
COc1cc(OC)c2c(C)cc(=O)oc2c1 | i[9.24 µM] | i | i | i | i | ?
COCCCNC(=O)c1ccc2c(c1)N(Cc1ccccc1F)C(=O)c1ccccc1S2=O (stereo not given) | nt | nt | ? | nt | nt | i
O=C(C[C@@H]1C[C@@H]2c3cc(NS(=O)(=O)c4ccc(F)cc4)ccc3O[C@@H]2[C@@H](CO)O1)NC1CCCCC1 | i | i | i | nt | nt | i
Cc1ccc(C)c(NC(=S)NCCCN2CCOCC2)c1 | i | i | i | i | i | i

Screening data deposited in PubChem by National Center for Advancing Translational Sciences (NCATS).
